Screening data deposited in PubChem by Corson Lab, School of Medicine, Indiana University.
FECH block = inhibitors of human ferrochelatase, primary screen, biochemical, purified FECH, Ni-mesoporphyrin absorbance | Ferrochelatase, mitochondrial (Homo sapiens), P22830 | Ni-mesoporphyrin absorbance 550 nm | 20,000 tested, 3.3% active | calls only at 10 µM (by protocol);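 active = enzyme reaction rate more than 3 SD below the solvent-only control wells on the same plate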;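 note: lower slope than DMSO wells means FECH inhibition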
Target sequence (P22830 whole entry, looked up): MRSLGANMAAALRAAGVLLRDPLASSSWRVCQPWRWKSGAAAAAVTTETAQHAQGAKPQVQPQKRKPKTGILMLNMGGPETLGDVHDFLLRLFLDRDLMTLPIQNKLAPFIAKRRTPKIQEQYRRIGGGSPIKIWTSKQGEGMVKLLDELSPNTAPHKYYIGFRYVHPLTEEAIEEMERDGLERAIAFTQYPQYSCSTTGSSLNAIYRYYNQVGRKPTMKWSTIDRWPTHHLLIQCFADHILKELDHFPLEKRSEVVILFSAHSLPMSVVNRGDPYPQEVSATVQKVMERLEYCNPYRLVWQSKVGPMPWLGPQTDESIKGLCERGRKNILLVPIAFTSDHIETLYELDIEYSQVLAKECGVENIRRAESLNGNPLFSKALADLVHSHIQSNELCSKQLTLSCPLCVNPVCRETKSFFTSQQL
An asterisk follows results filed as active; i = inactive; + = active, no number. Many of the other results were omitted from the sample, so hits are more common in it than they were.

SMILES	FECH block
O=C(CN1c2ccc(Br)cc2-c2ccccc2S1(=O)=O)Nc1ccc(F)cc1F	i
COc1cccc(NC(=O)CCc2nc(-c3cc4ccc(C)cc4[nH]c3=O)no2)c1	i
CCc1nc2nc(C)[nH]n2c(=O)c1NC(=O)Nc1ccccc1F	i
CNC(=O)[C@@H]1C[C@H](N)CN1C(=O)CN(C)Cc1ccncc1	i
Cc1cc(C)c2ncn(CCC(C)O)c(=O)c2c1 (stereo not given)	i
O=C(CN1C(=O)COc2ccccc21)N1CCC(c2nc(-c3ccc(F)cc3)no2)CC1	i
CC(=O)c1cccc(NC(=O)CN2CCCN(Cc3ccccc3Cl)S2(=O)=O)c1	i
Cc1cc(C)n(CCN(C)C(=O)c2cn(CC3CCCO3)nn2)n1 (stereo not given)	i
CN(CC1COCCO1)C(=O)c1nccc2ccccc12 (stereo not given)	+
CCCCN(CC#Cc1ccccc1)C(=O)c1cccc(=O)[nH]1	i
Cc1ccc(-c2noc(CSCC(=O)Nc3ccccc3C(F)(F)F)n2)cc1	i
CCc1csc(CNC(=O)c2ccc(-c3ncn[nH]3)cc2)n1	i
COc1ccc(Nc2nc(NCCN(C)C)nc3c2cnn3-c2ccccc2)cc1	i
COc1ccc(C(=O)Nc2ccccc2Sc2c(C)c(C)nc3ncnn23)cc1	+
COc1ccc(OC)c(S(=O)(=O)NCCn2c(C(F)(F)F)nc3cccnc32)c1	i
COc1ccccc1CNC(=O)c1nc[nH]c1C(=O)NCc1cccnc1	+
CCOC(=O)c1ccccc1NC(=O)CN1CCCN(Cc2cccc(C)c2)S1(=O)=O	i
Cc1ccccc1N1CCN(C2CCCN(CCCn3nnnc3C)C2)CC1 (stereo not given)	i
CCc1ncc2c(n1)CN(C(=O)c1coc3c1C(=O)CCC3)C2	i
CCc1c(C)nc2ncnn2c1Sc1ccc(NC(=O)Nc2ccsc2C(=O)OC)cc1	+
Cc1cc(C)cc(Nc2nc(NCC3CCCO3)nc3c2cnn3-c2ccccc2)c1 (stereo not given)	i
CCc1c(C)nc2ncnn2c1Sc1ccccc1NC(=O)c1cccc(F)c1	i
CCc1cc(Sc2ccccc2NC(=O)Cc2ccc(C)cc2)n2nc(C)nc2n1	i
CC(C)c1ccc(S(=O)(=O)NCc2nc3cccnc3n2Cc2ccccc2)cc1	i
CN1C(=O)c2ccccc2Sc2cc(-c3noc(COc4ccc(F)cc4)n3)ccc21	i
SMILES	FECH block
CNC(=O)[C@@H]1C[C@@H](N)CN1Cc1cc2c(cc1OC)OCCCO2	i
Cc1cccc(N2CCN(C(=O)Cn3c(=O)c4cnc(-c5ccccc5)nc4n(C)c3=O)CC2C)c1 (stereo not given)	i
COc1cccc(CN(c2nc3nc(C)cc(C)n3n2)S(=O)(=O)c2ccccc2)c1	i
CCc1nc2nc3c(c(=O)n2[nH]1)CCC3	i
Cc1cc(C)cc(C(=O)Nc2cc(C)nn2-c2ncnc3c2cnn3-c2ccc(F)cc2)c1	i
CCOc1ccccc1NC(=O)Nc1ccc(Sc2c(CC)c(C)nc3ncnn23)cc1	i
O=C(NCC(=O)N(Cc1ccccn1)CC1CCCO1)c1ccccc1 (stereo not given)	i
O=C(c1cc(CN2CCOCC2)on1)N(Cc1ccccc1Cl)C1CC1	i
Cc1ccc(S(=O)(=O)N(Cc2nc3nc(C)c(Cl)c(C)n3n2)c2ccccc2)cc1	i
Cc1cccc(OCCN2CCCCC2CO)c1C (stereo not given)	+
CCN(CC)c1nc(Nc2ccc(OC)cc2)c2cnn(-c3ccccc3)c2n1	+
CCN(CCn1cccn1)Cc1cccc2c1OCO2	i
COC(=O)CN(c1nc2nc(C)cc(C)n2n1)S(=O)(=O)c1ccccc1	i
O=C(NC1CCCC1)N1CCC(n2cnc3cccnc32)CC1	+
C=CCn1cc(CN[C@H](C)c2cccc(OC)c2)c(C)n1	+
Cc1ccccc1NCc1cc(=O)n2[nH]c(NCc3ccccc3Cl)nc2n1	+
CCOC(=O)C1CCN(S(=O)(=O)c2cc3c(cc2Cl)NC(=O)CO3)CC1	i
Cc1nc(CN(C)Cc2cccc(C(=O)Nc3cccnc3)c2)cs1	i
COc1cc2c(=O)n(Cc3ccc(C(=O)NC(C)C)cc3)c(=O)n(CC(=O)NC(C)C)c2cc1OC	i
COCCn1c(CCCC(=O)NCc2ccc(C(C)C)cc2)nc2cccnc21	i
Cc1cc2c(cc1C(=O)N1CCOC(C(F)(F)F)C1)OCCO2 (stereo not given)	i
CCOc1ccc(C(=O)Nc2ccc(Nc3nc(C)cc(Nc4ccc(C)cc4)n3)cc2)cc1OCC	i
NS(=O)(=O)c1ccc(CCNC(=O)CN2CCSc3ccccc32)cc1	i
CC(=O)NCCn1ccnc1-c1cc(C#CCO)cs1	i
Cc1ccc(-c2ncc3c(=O)n(CCCN(C)C)c(=O)n(C)c3n2)cc1	i
SMILES	FECH block
COc1ccc(Cn2c(CNC(=O)CSc3ccccc3)nc3cccnc32)cc1	i
CCCc1c(C)nc2ncnn2c1Sc1ccc(NC(=O)c2c(OC)cccc2OC)cc1	i
CCCC(=O)Nc1nc2n(n1)C(c1ccccc1Cl)C=C(c1ccc(C)cc1)N2 (stereo not given)	i
CCc1cc(Sc2ccc(NC(C)=O)cc2)n2ncnc2n1	i
COc1ccc(C(=O)Nc2nc3n(n2)C(c2c(F)cccc2Cl)C=C(c2ccccc2)N3)cc1 (stereo not given)	i
CC(C)C(=O)Nc1nc2n(n1)C(c1ccc(Cl)cc1)C=C(c1ccc(Cl)cc1)N2 (stereo not given)	i
CC(C)c1nc(CCN(C)C(=O)c2ccc(Cl)cn2)no1	i
Cc1n[nH]c(C)c1CCCN(C)C(=O)c1ccc(Cl)cn1	i
COc1cc2c(=O)n(Cc3ccc(C(=O)NC(C)C)cc3)c(=O)n(CC(N)=O)c2cc1OC	i
Cc1ccccc1-c1cc(N2CCN(C(=O)NCCC(C)C)CC2)ncn1	i
COc1ccc(OC)c(NC2=NS(=O)(=O)C(c3ccc(C)cc3)=C2C)c1	i
O=C(NC1CCCCC1)c1nc[nH]c1C(=O)NCc1ccccc1	+
O=C(NC1CC1)c1nc[nH]c1C(=O)NC1CCCCNC1=O (stereo not given)	+
Cc1ccc(C2=CC(c3ccccc3Cl)n3nc(NC(=O)c4cccnc4)nc3N2)cc1 (stereo not given)	+
Cc1ccccc1CN(Cc1ccncc1)CC(C)C	i
CCCSc1ncc(CN(C)Cc2n[nH]c3c2CCCC3)cn1	i
Cc1ccc(C2=CC(c3ccc(F)cc3)n3nc(NC(=O)c4ccccc4)nc3N2)cc1 (stereo not given)	i
Cc1ccc(CNC(=O)CN2CCN(Cc3ccc(F)cc3Cl)S2(=O)=O)cc1	i
COc1ccccc1C(=O)Nc1cccc(OCc2cc(=O)n3cc(Cl)ccc3n2)c1	+
COc1ccc(S(=O)(=O)NCc2nc3cccnc3n2C2CC2)cc1	+
Cc1oc(-c2ccccc2Cl)cc1C(=O)NCCN1CCNC1=O	i
COc1ccccc1NC(=O)CN1CCN(Cc2ccc(F)cc2Cl)S1(=O)=O	i
CN1CCNC(=O)C12CCN(Cc1ccccc1OCc1ccccc1)CC2	i
COc1ccc(F)c(F)c1-c1c(-c2ccccc2)ncn1CCC1CCCN1C (stereo not given)	i
O=C(NCc1ccccc1)C1CCN(c2ncnc3c2nc2n3CCCCC2)CC1	i
SMILES	FECH block
COc1ccc2[nH]c(CNC(C)CC(C)(C)OC)cc2c1 (stereo not given)	i
O=C(C1CCCN(c2ncnc3c2nc2n3CCCCC2)C1)N1CCN(c2ncccn2)CC1 (stereo not given)	i
O=C(NC1CC1)C1CCN(c2ccc(-c3ccccc3)nn2)CC1	+
CC(c1ccccc1)n1nnnc1N1CCC2(CC1)C(=O)Nc1ccccc12 (stereo not given)	i
Cc1cc(C)n(CCC(=O)N(C)CCc2noc(C(C)C)n2)c(=O)n1	+
CCC(C)NC(=O)N1CCN(c2cc(-c3cccc(OC)c3)ncn2)CC1 (stereo not given)	i
